Among all 310,000 compounds or so, about 14,000 (4.5%) showed an effect of 50% or more. The effect is printed as a negative number. What follows is part of a selection rich in strong results, with near analogues and random picks from the rest.
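Further: peak tail current of the secondary pulse compared with the same well before compound.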

The target in this test is human ether-à-go-go-related gene (hERG) potassium channel (human, UniProt Q12809). As to the kind of experiment: primary screen, population patch clamp on CHO cells stably expressing hERG; higher = less effect of the substance.
Chain of human ether-à-go-go-related gene (hERG) potassium channel (Q12809 whole entry, looked up): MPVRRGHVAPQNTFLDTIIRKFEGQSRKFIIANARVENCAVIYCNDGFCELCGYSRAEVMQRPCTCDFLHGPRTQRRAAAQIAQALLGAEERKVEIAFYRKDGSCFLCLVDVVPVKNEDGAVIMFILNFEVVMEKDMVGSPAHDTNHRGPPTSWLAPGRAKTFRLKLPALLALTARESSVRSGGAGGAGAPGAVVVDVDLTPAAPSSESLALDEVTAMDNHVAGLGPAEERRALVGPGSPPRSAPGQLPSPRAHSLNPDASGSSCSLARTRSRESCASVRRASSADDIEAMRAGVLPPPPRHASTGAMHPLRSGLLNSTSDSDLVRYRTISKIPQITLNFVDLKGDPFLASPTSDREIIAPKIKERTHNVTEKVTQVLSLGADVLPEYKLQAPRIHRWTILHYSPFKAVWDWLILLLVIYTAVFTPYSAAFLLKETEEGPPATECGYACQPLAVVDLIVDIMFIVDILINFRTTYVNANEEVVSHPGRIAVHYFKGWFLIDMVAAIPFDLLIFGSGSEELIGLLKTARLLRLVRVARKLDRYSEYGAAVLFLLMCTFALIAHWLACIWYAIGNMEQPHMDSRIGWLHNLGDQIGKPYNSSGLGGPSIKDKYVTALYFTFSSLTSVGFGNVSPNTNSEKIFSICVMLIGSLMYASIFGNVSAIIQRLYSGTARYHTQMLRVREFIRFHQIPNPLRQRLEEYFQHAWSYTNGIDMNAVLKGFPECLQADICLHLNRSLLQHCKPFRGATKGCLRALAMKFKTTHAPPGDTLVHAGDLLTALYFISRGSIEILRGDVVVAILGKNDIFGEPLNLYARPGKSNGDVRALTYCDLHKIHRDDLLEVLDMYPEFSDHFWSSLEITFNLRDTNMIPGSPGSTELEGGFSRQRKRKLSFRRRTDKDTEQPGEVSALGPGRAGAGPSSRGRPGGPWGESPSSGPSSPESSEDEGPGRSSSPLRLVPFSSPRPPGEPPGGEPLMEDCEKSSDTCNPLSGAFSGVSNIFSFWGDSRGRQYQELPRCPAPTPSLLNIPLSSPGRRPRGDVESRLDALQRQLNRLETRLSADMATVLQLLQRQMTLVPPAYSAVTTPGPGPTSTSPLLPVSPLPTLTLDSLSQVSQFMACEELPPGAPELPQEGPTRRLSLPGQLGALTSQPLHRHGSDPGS
Take `O=C(COc1ccccc1)Nc1nccs1`: the “hERG current change (%, negative = inhibition) at 10uM” value worked out at -13.5%.

Consider `CCN(CC)CCCN(Cc1cc2cc3c(cc2[nH]c1=O)OCO3)C(=S)NCc1ccco1`, for which the “hERG current change (%, negative = inhibition) at 10uM” value is given as -38.2%.

As for `Cc1ccc(CNC(=O)c2ccc(Cn3nc(C)cc3C)o2)cc1`, the “hERG current change (%, negative = inhibition) at 10uM” value was -19.1%.

On to `COc1ccc(CCNC(=O)C2CC3Cn4c(nc5ccccc54)C3N2Cc2ccccc2)cc1` (centres unmarked), for which the “hERG current change (%, negative = inhibition) at 10uM” value is -49.7%.

On to `CCO[C@H]1OC(C(=O)Nc2ccccc2)=C[C@@H](C2CC2)[C@@H]1CCCO`, for which the “hERG current change (%, negative = inhibition) at 10uM” value is recorded as 1.16%.

As for `COCCNC(=O)CCn1nc(-c2ccc(Cl)cc2)ccc1=O`, the “hERG current change (%, negative = inhibition) at 10uM” value worked out at -30.2%.

Take `CCOc1ccc(C(C)=O)cc1CN1C(=O)NC2(CCCCCC2)C1=O`: the “hERG current change (%, negative = inhibition) at 10uM” value amounted to 3.83%.

As for `CCCc1nc(N)c(C#N)c(-c2ccco2)c1CC`, the “hERG current change (%, negative = inhibition) at 10uM” value is 14.3%.

In the case of `O=C(COC(=O)/C=C/c1cccc(Br)c1)NC1CC1`, the “hERG current change (%, negative = inhibition) at 10uM” value is -2.84%.

On to `O=C(O)C(=O)O.O=[N+]([O-])c1ccc(OCCCCN2CCc3ccccc3C2)cc1`, for which the “hERG current change (%, negative = inhibition) at 10uM” value was -76.3%.

For `CCOC(=O)NC1(C(F)(F)F)NC(=O)N(C2CCCCC2)C1=O` (centres unmarked), the “hERG current change (%, negative = inhibition) at 10uM” value was found to be -3.7%.

On to `O=C(COc1ccc(S(=O)(=O)N2CCCC2)cc1)NCc1cccnc1`, for which the “hERG current change (%, negative = inhibition) at 10uM” value is -3.42%.

As to `CSc1cccc(NC(=O)CCCOc2ccc(Cl)cc2C)c1`, the “hERG current change (%, negative = inhibition) at 10uM” value was -2.48%.

For the compound `COC(=O)c1ccccc1NC(=O)N1CCN(C/C=C/c2ccccc2)CC1`, the “hERG current change (%, negative = inhibition) at 10uM” value was -45.1%.

For `Cc1nc([N+](=O)[O-])cn1Cc1cccc([N+](=O)[O-])c1`, the “hERG current change (%, negative = inhibition) at 10uM” value came out at -8.42%.

`CC1CC(C)CN(C/C=C/c2ccccc2[N+](=O)[O-])C1` (centres unmarked): the “hERG current change (%, negative = inhibition) at 10uM” value is -55.9%.

In the case of `CN(C(=O)CN1C(=O)C2C3CC(C(Br)C3Br)C2C1=O)C1CCCCC1` (centres unmarked), the “hERG current change (%, negative = inhibition) at 10uM” value is -8.93%.

With `Cc1cccc(C(=O)N2CCN=C2SCc2ccc([N+](=O)[O-])cc2)c1`, the “hERG current change (%, negative = inhibition) at 10uM” value is listed as -51.9%.

In the case of `COc1ccccc1N1CCN(CCCCOc2ccc(C)cc2C)CC1.O=C(O)C(=O)O`, the “hERG current change (%, negative = inhibition) at 10uM” value is recorded as -50.3%.

`Cc1c2cnn(CC(=O)NCCCN3CC(C)CC(C)C3)c(=O)c2c(C)n1Cc1ccc(Cl)cc1` (centres unmarked): the “hERG current change (%, negative = inhibition) at 10uM” value was -52.6%.

Take `COc1ccc(CN2C(=O)NC3(CCOc4ccccc43)C2=O)cc1F` (centres unmarked): the “hERG current change (%, negative = inhibition) at 10uM” value is listed as -13.4%.

With `Cc1ccc(OCC(=O)c2ccc(Cl)s2)c([N+](=O)[O-])n1`, the “hERG current change (%, negative = inhibition) at 10uM” value is 2.66%.

`Cc1ccc2nc(CCc3nc4ccc(C)cc4o3)oc2c1`: the “hERG current change (%, negative = inhibition) at 10uM” value was 4.09%.

Turning to `O=C(Nc1ccc(N2CCN(C(=O)c3ccccc3)CC2)c(Cl)c1)c1ccc(Br)o1`, the “hERG current change (%, negative = inhibition) at 10uM” value was -58.2%.

`O=C(Nc1ccc(CN2CCCCC2)cc1)c1cccc(Br)c1`: the “hERG current change (%, negative = inhibition) at 10uM” value was -86.7%.

As for `COc1cc(NC(=O)Cc2ccccc2)cc(OC)c1`, the “hERG current change (%, negative = inhibition) at 10uM” value is on record as -4.79%.

In the case of `CC(=O)n1cc([C@H]2C=C(C(=O)N3CCN(Cc4ccccc4)CC3)O[C@@H](OCCCCO)C2)c2ccccc21`, the “hERG current change (%, negative = inhibition) at 10uM” value was -42.5%.

For `O=c1[nH][nH]c(-c2ccccc2)c1C=Nc1cccc(Cl)c1`, the “hERG current change (%, negative = inhibition) at 10uM” value is on record as 5.35%.

As for `CC(OC(=O)CCC(=O)c1cccs1)C(=O)NC1CCCCC1C` (centres unmarked), the “hERG current change (%, negative = inhibition) at 10uM” value is -6.24%.

As for `COc1ccc(N2CCN(C3CCCN(Cc4cccc(OC)c4)C3)CC2)cc1` (centres unmarked), the “hERG current change (%, negative = inhibition) at 10uM” value is recorded as -64.4%.

Take `O=C(CSc1nnc(-c2ccncc2)o1)Nc1ccccc1C(F)(F)F`: the “hERG current change (%, negative = inhibition) at 10uM” value was -0.412%.

For `COc1ccc(Cn2c(=O)[nH]c3cc(C(=O)N4CCN(c5ccc(OC)cc5)CC4)ccc3c2=O)cc1`, the “hERG current change (%, negative = inhibition) at 10uM” value amounted to 10.1%.

As for `COc1ccc(Cl)cc1C(=O)Nn1c(-c2cccs2)nc2ccccc2c1=O`, the “hERG current change (%, negative = inhibition) at 10uM” value is listed as -5.47%.

Regarding `COc1ccc(/C(N)=C/C(=O)C(C)(C)C)cc1`, the “hERG current change (%, negative = inhibition) at 10uM” value is given as -5.64%.

In the case of `Cc1cccc(OCCOC(=O)C2CCN(S(=O)(=O)c3cccs3)CC2)c1`, the “hERG current change (%, negative = inhibition) at 10uM” value was found to be 6.58%.

As to `Nc1cc(=O)[nH]c(SCC(=O)Nc2ccccc2Sc2ccccc2)n1`, the “hERG current change (%, negative = inhibition) at 10uM” value is given as 6.15%.

Regarding `O=C(Cn1c[n+](CC(=O)c2ccc([N+](=O)[O-])cc2)cn1)c1ccc([N+](=O)[O-])cc1.[Br-]`, the “hERG current change (%, negative = inhibition) at 10uM” value is 21.3%.

For the compound `Clc1ccccc1OCCCCn1ccnc1`, the “hERG current change (%, negative = inhibition) at 10uM” value is reported as -2.93%.

Consider `O=C(c1cc2ccccc2oc1=O)N(Cc1cccs1)Cc1cccs1`, for which the “hERG current change (%, negative = inhibition) at 10uM” value was determined as -14.4%.

For the compound `Cc1ccccc1-c1nnc(-c2ccccc2)o1`, the “hERG current change (%, negative = inhibition) at 10uM” value was determined as -6.58%.

`COc1cccc(N(C(=O)c2sc(C)nc2C)C(C(=O)NCC2CCCO2)c2ccccc2)c1` (centres unmarked): the “hERG current change (%, negative = inhibition) at 10uM” value was -8.87%.

Consider `Fc1cc(F)c2nc(Nc3nc4cc5c(cc4s3)OCO5)sc2c1`, for which the “hERG current change (%, negative = inhibition) at 10uM” value was determined as 15.2%.

As for `COc1ccc(CCNC(=O)CCCn2c(SCC#N)nc3ccccc3c2=O)cc1OC`, the “hERG current change (%, negative = inhibition) at 10uM” value was -12.7%.

In the case of `O=C(C1CCCN(S(=O)(=O)c2cccc3nsnc23)C1)N1CCN(c2ccccn2)CC1` (centres unmarked), the “hERG current change (%, negative = inhibition) at 10uM” value is recorded as -50.2%.
